# aSyn UTR act – Activators via SNCA 5'UTR binding, MLPCN; alpha-synuclein 5'UTR reporter, activators screen; activity score, % (tested at 7.5 µM), hits read low; actives 7.1% (n = 300,000); AID 1814; in the data active = activity score below about -60%
# Starred values were filed as active, the others as inactive. Only a sample is shown.
SMILES,aSyn UTR act
CCOC(=O)C1CCN(C(=O)CN2C(=O)COc3ccc(C(C)(C)C)cc32)CC1,-111*
O=C(NC(=S)NNC(=O)c1ccccc1O)c1ccco1,-99*
Cc1cc(CNC(=O)Cc2c(F)cccc2Cl)nn1C,-72*
COC(=O)C(C)N1C(=O)S/C(=C/c2cc(C)n(-c3ccccn3)c2C)C1=O (centres undefined),-83*
Cc1cc(/C=C(\C#N)c2nc3ccccc3[nH]2)c(C)n1C,-224*
COC(=O)c1ccc2[nH]c(C(C)(C)O)c(C)c2c1,-94*
CCOC(=O)c1ccc(-c2ccc3[nH]c4ccccc4c(=O)c3c2)cc1F,-81*
COc1ccc(C(C#N)=C2C=CC(=NO)C=C2)cc1,-148*
Cc1nc2cc(NC(=O)CCS(=O)(=O)c3ccccc3)ccc2s1,-172*
CC(C)(C)c1ccc(C(=O)NNC(=O)C2CCCCC2)cc1,-64*
Cc1ccc2nc(NC(=O)COC(=O)c3ccccn3)sc2c1,-109*
COc1cc(Cn2c(-c3nonc3N)nc3ccccc32)ccc1C,96
O=C(CNC(=O)c1ccc2c(c1)OCO2)Nc1ncccc1O,-77*
O=C(NCc1cccs1)c1nc2c(nnn2Cc2ccccc2Cl)c(=O)[nH]1,77
Cc1ccnc2nc(NC(=O)c3ccco3)nn12,-81*
COc1ccc(Cl)cc1C(=O)Nc1cccnc1Cl,-78*
Cc1ccc(C(=O)Nc2cccc(-c3ccc(N4CCOCC4)nn3)c2)cc1,-70*
O=C1C(=C2SCCCS2)CC/C1=C\c1ccc(F)cc1,119
Cc1cn(-c2cc(C(=O)Nc3ccc(C)c(NC(=O)C(=O)c4c[nH]c5ccccc45)c3)cc(C(F)(F)F)c2)cn1,66
CC1(C)CC(=O)C(N=Nc2cccc(S(=O)(=O)N3CCOCC3)c2)=C(O)C1,41
Cn1ccs/c1=N\C(=O)Nc1ccccc1,-128*
Cc1ccc(-c2ccc(SCC(=O)Nc3nonc3C)nn2)cc1,-87*
CCNC(=S)N/N=C(\C)c1cccc([N+](=O)[O-])c1,-62*
Oc1[nH]c2ccccc2c1/C=N/c1nccs1,-145*
CCOC(=O)c1ccc(N2Cc3ccccc3C2)cc1O,-122*
SMILES,aSyn UTR act
Cc1nn(Cc2ccc(Cl)cc2)c(C)c1NC(=O)c1cc(-c2ccc3c(c2)OCO3)on1,61
Cc1ccc(S(=O)(=O)/N=C2/C=C(C3C(=O)CC(C)(C)CC3=O)C(=O)c3ccccc32)cc1,-180*
Cc1cccc2cc3c(N)c(C#N)sc3nc12,84
Cc1cc(C(=O)N/N=C/c2c[nH]c3ccccc23)cs1,-74*
CCC(C)c1ccc(N(C(=O)c2ccco2)C(C(=O)NC2CCCC2)c2cccnc2)cc1 (centres undefined),-115*
O=c1[nH]c2ccccc2nc1-c1ccccc1,-73*
COc1cc2c(c(OC)c1OC)-c1ccc(OC)c(=O)cc1[C@@H](N(C)CC#CCO)CC2,87
O=C(Nc1nccs1)c1ccc(-c2ccc(F)cc2)o1,-260*
O=S(=O)(c1ccc(F)cc1)c1snnc1-c1ccccc1,-76*
Cc1ccc(NCCC(=O)c2cccc([N+](=O)[O-])c2)cc1,-151*
Cc1cc2ccccc2n1CCNC(=O)c1ccc(Br)o1,-78*
Cn1c(C(C#N)C(=O)c2ccco2)nc2ccccc21 (centres undefined),-125*
CCOc1ccc(N(CC(=O)Nc2cc(C)cc(C)c2)S(C)(=O)=O)cc1,-88*
Cc1ccc(CSc2nnc(SCC(=O)N/N=C/c3ccccc3OCC(=O)O)s2)cc1,62
O=C1NC(=Nc2ccc3ccccc3c2)S/C1=C/c1ccco1,-91*
CCC1CCCCN1C(=O)c1cc(-c2ccc(Cl)c(Cl)c2)on1 (centres undefined),-94*
CC(C)c1ccc(NC(=O)c2sccc2-n2cccc2)cc1,-146*
CCCCn1nnc(N(C(=O)c2cccs2)C(=O)c2cccs2)n1,-89*
N#C/C(=C\c1ccc(N2CCOCC2)c([N+](=O)[O-])c1)c1nc2ccccc2[nH]1,-163*
Cc1ccc(NC2=C(Cl)C(=O)OC2OC(C)C)c(C)c1 (centres undefined),69
O=C(NCc1cc2ccccc2[nH]1)c1ccccc1F,-81*
Cc1ccc(OCCCSc2ncccn2)cc1C,-104*
Cc1ccc(NC(=O)c2c(C)nc3ccccn23)cc1C,-152*
Cc1cc(NC(=O)c2cccc(Cl)c2)n[nH]1,-71*
CCOC(=O)Cc1c(C)nc2cc(-c3ccc(Cl)cc3)[nH]n2c1=O,-67*
SMILES,aSyn UTR act
Cc1ccc(OCCCCCCN2CCNCC2)cc1,-64*
c1ccc2c(c1)CC(N1CCCCC1)c1ccccc1S2 (centres undefined),90
CC1CC(C)CN(CCCNC(=O)c2ccc3nc(N4CCCCC4)sc3c2)C1 (centres undefined),-273*
C#CCOCCOCCOCCNc1nc(N2CCN(C(=O)CCCCCCCCCCNC(=O)[C@H](CO)n3cc(CCCSC)nn3)CC2)nc(N2CCN(C(=O)CCCCCCCCCCNC(=O)[C@H](CCCCN)n3cc(C[C@@H](C)CC)nn3)CC2)n1,110
Cc1c(C(=O)N2CCOCC2)sc2nc(-c3ccccc3)cn12,-123*
CCC(=O)c1cn(CC(=O)NCc2ccco2)c2ccccc12,-65*
CSc1nc(N)n2nc(-c3ccccc3)cc2n1,-119*
